Experimental data reported in the supplement of paper PMC13380429.
Counter-ions that a name gives are not always drawn.

Key:
[1] = tested on: Vero E6 infected with SARS-CoV-2; assay: morphology score (similarity to uninfected cells); higher = more like uninfected cells; conditions: 24 h
[2] = tested on: Vero E6 infected with SARS-CoV-2; assay: SARS-CoV-2 infection rate relative to infected DMSO; higher = more infection, active = 60 or less; conditions: 24 h

Row | SMILES | morphology score [1] | SARS-CoV-2 infection rate [2]
1 | C=C1C[C@]23C[C@@]1(O)CC[C@H]2[C@@]12C=C[C@H](O)[C@@](C)(C(=O)O1)[C@H]2[C@@H]3C(=O)O (10 µM) | -0.0765 | 109% (inactive)
2 | O=C(O)c1c(Cl)c(Cl)c(Cl)c(Cl)c1-c1c2cc(I)c(=O)c(I)c-2oc2c(I)c(O)c(I)cc12 [rose-bengal] (0.833333 µM) | 0.318 | 98.2% (inactive)
3 | CCCCCCCCCCCCCCCC(=O)OC[C@H](O)[C@H]1OC(=O)C(O)=C1O [L-ascorbyl-6-palmitate] (10 µM) | -0.0423 | 112% (inactive)
4 | CCOC(=O)N1CSC[C@H]1C(=O)O [telmesteine] (10 µM) | 0.00511 | 99.5% (inactive)
5 | CC(=O)N1CCC(C(=O)N(CCCN2CCC(Cc3ccc(C(N)=O)cc3)CC2)c2ccc(C)c(Cl)c2)CC1 (10 µM) | 0.0284 | 107% (inactive)
6 | CC(C)c1nc(CN(C)C(=O)N[C@H](C(=O)N[C@@H](Cc2ccccc2)C[C@H](O)[C@H](Cc2ccccc2)NC(=O)OCc2cncs2)C(C)C)cs1 [Ritonavir] (10 µM) | 0.0318 | 95% (inactive)
7 | N[C@@H](C(=O)O)c1nn[nH]n1 (racemic) [tetrazol-5-yl-glycine-(RS)] (10 µM) | 0.03 | 98% (inactive)
8 | O=C(O)C(Cc1ccccc1[N+](=O)[O-])=NNc1nc(-c2ccc(Cl)c(Cl)c2)cs1 (10 µM) | 0.23 | 102% (inactive)
9 | COc1cccc(N(C)C(=S)Oc2ccc3c(c2)CCCC3)n1 [liranaftate] (10 µM) | 0.341 | 94% (inactive)
10 | COC(=O)c1cc(OC)c2c(c1-c1c(CO)cc(OC)c3c1OCO3)OCO2 [bicyclol] (10 µM) | 0.199 | 88% (inactive)
11 | C=Cc1c(C)c2cc3nc(c(CC(=O)O)c4[n-]c(cc5nc(cc1[n-]2)C(C)=C5CC)c(C)c4C(=O)O)[C@@H](CCC(=O)O)[C@@H]3C.[Cu+2] [chlorophyllin-copper] (10 µM) | -0.0712 | 108% (inactive)
12 | Nc1c(-c2cccc(C(F)(F)F)c2)nsc1C(=O)O [amflutizole] (10 µM) | 0.00564 | 108% (inactive)
13 | O=C(CCCN1CCC(n2c(=O)[nH]c3ccccc32)CC1)c1ccc(F)cc1 [benperidol] (10 µM) | -0.264 | 118% (inactive)
14 | CCCCCCCCc1ccc(-c2ccc(C(=O)O)cc2)cc1 (10 µM) | -0.0106 | 96% (inactive)
15 | COc1cc2c(c(OC)c1OC)-c1ccc(OC)c(=O)cc1[C@@H](NC(C)=O)CC2 [colchicine] (10 µM) | -0.0542 | 96% (inactive)
16 | O=C(Nc1ccccc1)N1CCN(c2nc(-c3ccccc3)ns2)CC1 (10 µM) | -0.272 | 112% (inactive)
17 | CCCOc1ccc(C(=O)OCCN(CC)CC)cc1N [proxymetacaine] (10 µM) | -0.0115 | 108% (inactive)
18 | Cc1ncc([N+](=O)[O-])n1CC(O)CCl (configuration not stated) [ornidazole] (10 µM) | 0.0809 | 107% (inactive)
19 | CN[C@H](CNC(=O)N1CCC[C@@H]([C@@H](OCCNC(=O)OC)c2cccc(Cl)c2)C1)C[C@H]1CCCOC1 (10 µM) | -0.0283 | 105% (inactive)
20 | CN(C)C(=O)n1nnnc1Cc1ccc(-c2ccccc2)cc1 (0.833333 µM) | 0.00131 | 85% (inactive)
21 | CCOC(=O)N1CCC(=C2c3ccc(Cl)cc3CCc3cccnc32)CC1 [loratadine] (10 µM) | 0.221 | 90% (inactive)

Row | SMILES | morphology score [1] | SARS-CoV-2 infection rate [2]
22 | NC(=O)c1ccc2[nH]ccc2c1 (10 µM) | 0.192 | 87.5% (inactive)
23 | Cc1noc(NS(=O)(=O)c2ccc(N)cc2)c1C [sulfafurazole] (10 µM) | 0.1 | 100% (inactive)
24 | CC(C)CC(N)=O [isovaleramide] (10 µM) | 0.0817 | 104% (inactive)
25 | Cc1nc(-c2cccnc2)sc1C(=O)Nc1ccccc1-c1cn2c(CN3CCOCC3)csc2n1 (10 µM) | 0.215 | 98% (inactive)
26 | C#CC1(OCC(O)CN2CCN(c3cccc(C(F)(F)F)c3)CC2)CCCCC1 (configuration not stated) [terciprazine] (10 µM) | 0.107 | 104% (inactive)
27 | CC/C=C\C/C=C\C/C=C\C/C=C\C/C=C\C/C=C\CCC(=O)OCC [doconexent-ethyl-ester] (10 µM) | 0.193 | 88.5% (inactive)
28 | O=C(O)C(F)(F)C(F)(F)C(F)(F)C(F)(F)C(F)(F)C(F)(F)C(F)(F)F [ammonium-perfluorocaprylate] (10 µM) | -0.0312 | 112% (inactive)
29 | COCC(=O)Nc1c(I)c(C(=O)NCC(O)CO)c(I)c(C(=O)N(C)CC(O)CO)c1I (configuration not stated) [iopromide] (10 µM) | -0.11 | 106% (inactive)
30 | CC1CCC(NC(=O)N(CCCl)N=O)CC1 (configuration not stated) [semustine] (10 µM) | -0.0906 | 116% (inactive)
31 | COC(=O)C1=C(C)N(C)C(C)=C(C(=O)OC)C1c1ccc(C(F)(F)F)cc1 (10 µM) | -0.13 | 114% (inactive)
32 | CC(/C=C/C(=O)NO)=C\[C@@H](C)C(=O)c1ccc(N(C)C)cc1 [trichostatin-a] (0.833333 µM) | -0.0945 | 108% (inactive)
33 | Cc1cc(OCCN2CCOCC2)nn1-c1ccc2ccccc2c1 (10 µM) | 0.0539 | 99.5% (inactive)
34 | FC(F)(F)c1cc(CO[C@H]2CCCN[C@H]2c2ccccc2)cc(C(F)(F)F)c1 (10 µM) | 0.777 | 16% (active)
35 | Cc1csc(-c2nnc(Nc3ccc(Oc4ncccc4-c4ccnc(N)n4)cc3)c3ccccc23)c1 (0.833333 µM) | 0.202 | 19.5% (active)
36 | O[C@H]1CC[C@H](Nc2nc(-c3ccccc3)nc3[nH]ccc23)CC1 (10 µM) | 0.409 | 93% (inactive)
37 | COc1ccc(C(Cl)=C(c2ccc(OC)cc2)c2ccc(OC)cc2)cc1 [chlorotrianisene] (10 µM) | 0.0843 | 95.5% (inactive)
38 | CCC1(CC)C(=O)NC(=O)N(C)C1=O [metharbital] (10 µM) | 0.221 | 91.5% (inactive)
39 | Cc1cn2nc([C@@H]3CCCCN3C(=O)c3cc(Cl)ccc3NS(C)(=O)=O)cc2nc1N1CC[C@H](N)C1 [presatovir] (10 µM) | 0.215 | 89% (inactive)
40 | C[C@H]1COc2c(C3(N)CC3)c(F)cc3c(=O)c(C(=O)O)cn1c23 [pazufloxacin] (10 µM) | 0.202 | 103% (inactive)
41 | CCC[C@H](N[C@H]1CCc2cc(F)cc(F)c2C1)C(=O)Nc1cn(C(C)(C)CNCC(C)(C)C)cn1 (10 µM) | 0.0166 | 102% (inactive)
42 | CN1C(CSCC(F)(F)F)Nc2cc(Cl)c(S(N)(=O)=O)cc2S1(=O)=O (configuration not stated) [polythiazide] (10 µM) | 0.2 | 100% (inactive)

Row | SMILES | morphology score [1] | SARS-CoV-2 infection rate [2]
43 | O=C(NCCO)c1cc(C(=O)NCCO)cc(C(=O)NCCO)c1 (10 µM) | 0.0411 | 102% (inactive)
44 | NS(=O)(=O)c1cc2c(cc1Cl)N=C(CSCc1ccccc1)NS2(=O)=O [benzthiazide] (10 µM) | -0.187 | 116% (inactive)
45 | CCCN1CC(NS(=O)(=O)N(CC)CC)CC2Cc3c(O)cccc3CC21 (configuration not stated) [quinagolide] (10 µM) | -0.243 | 112% (inactive)
46 | COc1cc([S+](C)[O-])ccc1-c1nc2cccnc2[nH]1 (configuration not stated) [sulmazole] (10 µM) | 0.165 | 98.5% (inactive)
47 | O=C1NC(c2ccccc2)(c2ccccc2)C(=O)N1COP(=O)(O)O [fosphenytoin] (10 µM) | -0.197 | 123% (inactive)
48 | CCOc1ccc(Cc2cc([C@]34OC[C@](CO)(O3)[C@@H](O)[C@H](O)[C@H]4O)ccc2Cl)cc1 [ertugliflozin] (10 µM) | -0.0565 | 107% (inactive)
49 | Cc1cc(NC(=O)Nc2ccc(F)c(F)c2)n(-c2ccccc2)n1 (10 µM) | 0.105 | 102% (inactive)
50 | C[C@H](N)Cc1c[nH]cn1 [alpha-methylhistamine-dihydrobromide-(S)-(+)] (10 µM) | 0.17 | 99% (inactive)
51 | CC(C)NCC(O)COc1cccc2[nH]c3ccccc3c12 (configuration not stated) [carazolol] (10 µM) | -0.011 | 91.5% (inactive)
52 | CC[C@@H]1C(=O)OC[C@@H]1Cc1cncn1C [pilocarpine] (10 µM) | -0.105 | 110% (inactive)
53 | OCCN1CCN(CCCN2c3ccccc3Sc3ccc(Cl)cc32)CC1 [perphenazine] (0.833333 µM) | -0.0186 | 109% (inactive)
54 | Nc1nc(F)nc2c1ncn2[C@@H]1O[C@H](COP(=O)(O)O)[C@@H](O)[C@@H]1O [fludarabine-phosphate] (10 µM) | 0.103 | 82.5% (inactive)
55 | Oc1nc(O)c2nc(O)[nH]c2n1 [uric-acid] (10 µM) | -0.0319 | 106% (inactive)
56 | C[C@]12C=CC(=O)C=C1CC[C@@H]1[C@@H]2CC[C@]2(C)OC(=O)CC[C@@H]12 [Testolactone] (10 µM) | 0.176 | 80.5% (inactive)
57 | CCn1c2ccccc2c2cc(CNCc3ccccc3OC)ccc21 (10 µM) | 0.26 | 87% (inactive)
58 | CC1Cc2ccccc2N1NC(=O)c1ccc(Cl)c(S(N)(=O)=O)c1 (configuration not stated) [indapamide] (10 µM) | 0.0243 | 112% (inactive)
59 | C[C@H](Cc1cc2c(c(C(N)=O)c1)N(CCCO)CC2)NCCOc1ccccc1OCC(F)(F)F [silodosin] (10 µM) | -0.144 | 106% (inactive)
60 | C[C@H](Nc1ncnc2[nH]cnc12)c1cc2ccc(F)cc2nc1-c1ccccn1 (10 µM) | 0.0578 | 114% (inactive)
61 | CC(C)N(CCCCOCC(=O)NS(C)(=O)=O)c1cnc(-c2ccccc2)c(-c2ccccc2)n1 [selexipag] (10 µM) | -0.0772 | 116% (inactive)
